Unmarked numbers belong to inactive results. Results filed as inconclusive are left out. Activity calls are given as the source filed them. Unless noted, the call rests on the fitted dose curve.

Experiment [1] can be described thus: Nuclear factor erythroid 2-related factor 2/antioxidant responsive element (Nrf2/ARE) small molecule agonists: qHTS cell viability counter screen in human keratinocytes (AID 1919968; active means well fitted curve in the direction sought with a large enough effect in the repeat runs; an effect the other way counts as inactive or inconclusive; further: nearly all actives have a fitted effect of over 55% in size). The procedure, abridged: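 Viability counter-screen: KeratinoSens reporter cells, DMSO-delivered compounds, 23 h at 37 C, CellTiter-Fluor fluorescence.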
Background: qHTS replaces the single test concentration by a dilution series.

Experiment [2] can be described thus: Nuclear factor erythroid 2-related factor 2/antioxidant responsive element (Nrf2/ARE) small molecule agonists: luciferase reporter gene qHTS assay in human keratinocytes (AID 1919969). Further: nearly all actives have a fitted effect of over 35% in size. Further: potency means the concentration at half of the fitted maximal effect.
The target in experiment [3] is Gonadotropin-releasing hormone receptor (Homo sapiens) (UniProt P30968). The experiment can be described thus: Human gonadotropin-releasing hormone receptor (GnRHR) small molecule agonists, calcium flux assay in GnRHR-HEK293 cells (AID 1920063). Further: nearly all actives have a fitted effect of over 35% in size. The essentials: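 Tox21-format agonist screen using human GnRHR-expressing HEK293 cells and a fluorescent calcium dye; kinetic 3-min fluorescence reading after compound addition, 15-point concentration series run in triplicate.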
Background: Calcium flux is commonly read through the fluorescence of an indicator in the cells.

Experiment [4] concerns the target KiSS-1 receptor (Homo sapiens) (UniProt Q969F8). The experiment is described as follows: Human kisspeptin (KISS1R) small molecule agonists, calcium flux assay in KISS1R-HEK293 cells (AID 1920064; active means well fitted curve in the direction sought with a large enough effect in the repeat runs; an effect the other way counts as inactive or inconclusive). The procedure, abridged: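 Intracellular calcium mobilization in KISS1R-HEK293 cells was recorded by fluorescence (Ex/Em 480/540) for 3 min following compound addition to cells pre-loaded 1 h with calcium dye.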

The nature of experiment [5]: G protein-coupled receptor (GPCR) small molecule agonists, calcium flux assay: HEK293 wild type cell line counter screen (AID 1920065). The essentials: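 In this agonist-mode screen, ATP is the positive control and DMSO the vehicle. Cells grow 18 h before a 1 h dye incubation at 37 C; signal is taken at Ex/Em 480/540 over 3 min.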
Experiment [6] can be described thus: p53 small molecule agonists, cell-based qHTS assay with human liver microsomes (AID 1963577).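 Further: p53 response element beta-lactamase reporter cells with liver microsomes plus NADPH.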 The procedure, abridged:
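Reporter activation was measured by LiveBLAzer fluorescence intensity in p53RE-bla cells, which had been exposed to compounds for 16 h at 37 C alongside 0.5 mg/mL human liver microsomes and 0.5 mg/mL NADPH (final concentrations).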

The nature of experiment [7]: p53 small molecule agonists, cell-based qHTS assay with rat liver microsomes (AID 1963578). The essentials:
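Compound in DMSO added to p53RE-bla cells 5 h post-plating; rat microsomes/NADPH 0.5 mg/mL final; 16 h, 37 C; LiveBLAzer 2 h RT.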

Experiment [8] in a line: p53 small molecule agonists, cell-based qHTS assay with human liver microsomes: qHTS cell viability counter screen (AID 1963579). Further: nearly all actives have a fitted effect of over 45% in size. The essentials:
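HLM-supplemented (0.5 mg/mL final) and NADPH-supplemented (0.5 mg/mL final) p53RE-bla cultures, 4,000 cells per well, were dosed with compounds in DMSO for 16 h at 37 C; luminescent ATP detection (CellTiter-Glo, 30 min, room temperature) quantified surviving cells.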

Experiment [9] in a line: p53 small molecule agonists, cell-based qHTS assay with rat liver microsomes: qHTS cell viability counter screen (AID 1963580). Further: nearly all actives have a fitted effect of over 45% in size. The procedure, abridged:
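p53RE-bla HCT-116 cells (4,000/well) rested 5 h at 37 C, then given Tox21 compounds in DMSO with rat liver microsomes (0.5 mg/mL final) plus NADPH (0.5 mg/mL final) for 16 h at 37 C. Viability read by CellTiter-Glo luminescence after 30 min at room temperature.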

A short description of experiment [10]: p53 small molecule agonists, cell-based qHTS assay: qHTS cell viability counter screen (AID 1963581). Further: nearly all actives have a fitted effect of over 45% in size. The essentials: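 Compounds are pinned onto HCT-116 p53RE-bla cells and left 16 h at 37 C. Following the reporter FRET read, ATP is quantified by CellTiter-Glo luminescence after 30 min at room temperature.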
Experiment [11] can be described thus: p53 small molecule agonists, cell-based qHTS assay (AID 1963582; active means well fitted activation curve with a large enough effect in the signal ratio in the repeat runs, not every such curve was filed as active; the % refers to the signal ratio). The essentials: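 Agonist activity was scored from beta-lactamase FRET fluorescence in p53RE-bla cells treated 16 h at 37 C with compounds in DMSO, substrate incubation being 2 h at room temperature.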
Experiment [12] deals with 5-hydroxytryptamine receptor 2A (Homo sapiens) (UniProt P28223). The experiment can be described thus: 5-hydroxytryptamine receptor 2A (HTR2A) small molecule antagonists, cell-based qHTS assay (AID 1963586). Further: nearly all actives have a fitted effect of over 45% in size. The procedure, abridged: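 Antagonist-mode intracellular calcium assay: DOI (4 nM) added after 5 min compound pre-incubation at room temperature to dye-loaded HTR2A-CHO cells. Fluorescence followed for 3 min, sampled every second.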

The target is the same in experiment [13]. The experiment is described as follows: 5-hydroxytryptamine receptor 2A (HTR2A) small molecule agonists, cell-based qHTS assay (AID 1963587). Further: nearly all actives have a fitted effect of over 30% in size. The essentials: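 HTR2A-CHO cells, plated 18 h at 37 C/5% CO2, dye-loaded 1 h at 37 C; compounds in DMSO added by pin tool (agonist mode). Intracellular calcium flux read as kinetic fluorescence on FDSS over 2 min at 1 s intervals.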

For experiment [14], the target named is Muscarinic acetylcholine receptor M1 (Homo sapiens) (UniProt P11229). The experiment is described as follows: Cholinergic receptor muscarinic 1 (CHRM1) small molecule antagonists, cell-based qHTS assay (AID 1963588). Further: nearly all actives have a fitted effect of over 40% in size. Further: potency means the concentration at half of the fitted maximal effect. The essentials:
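CHRM1-CHO calcium-flux assay, antagonist mode. Cells were seeded 18 h, dye-loaded 1 h at 37 C and given compound for 5 min at RT, then acetylcholine was added at 50nM. FDSS fluorescence was read 3 min; 15 concentrations, three runs.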

Experiment [15] has the same target. The experiment can be described thus: Cholinergic receptor muscarinic 1 (CHRM1) small molecule agonists, cell-based qHTS assay (AID 1963589). Further: nearly all actives have a fitted effect of over 35% in size. The procedure, abridged:
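Stable CHRM1-CHO cells (human receptor) were incubated 18 h, dye-loaded for 1 h at 37 C and exposed to test compounds for agonist activity, with calcium-dependent fluorescence followed kinetically.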

The target of experiment [16] is Beta-2 adrenergic receptor (Homo sapiens) (UniProt P07550). The experiment can be described thus: Adrenergic beta2 receptor (ADRB2) small molecule antagonists, cell-based qHTS assay (AID 1963592). Further: series mostly up to about 92 µM; nearly all actives have a fitted effect of over 50% in size. The procedure, abridged: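 Cells (CHO, stable ADRB2 overexpression) incubated 18-20hr at 37C; compounds added from DMSO; agonist mix (1nM isoproterenol, 100uM IBMX, 25uM Ro-20-1724) added; 0.5hr RT; d2-cAMP and anti-cAMP-cryptate added; 1hr RT; 665/615 nm read.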

In experiment [17] the target is D(2) dopamine receptor (Homo sapiens) (UniProt P14416). The experiment can be described thus: Dopamine D2 receptor (DRD2) small molecule agonists, cell-based qHTS assay (AID 1963594). Further: nearly all actives have a fitted effect of over 35% in size. The procedure, abridged: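 HEK293 cells stably expressing DRD2 were cultured 24 h at 37 C, then given Ro20-1724 (0.1 mM final) and compounds for 10 min at room temperature. NKH477 (200nM) was then added for 30 min. cAMP was read by HTRF.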

For experiment [18] the target is unchanged. The experiment is described as follows: Dopamine D2 receptor (DRD2) small molecule antagonists, cell-based qHTS assay (AID 1963595; active means well fitted inhibition curve with a large enough effect in the signal ratio in the repeat runs, with a control signal flat; the % refers to the signal ratio). The procedure, abridged: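 Human DRD2 antagonist qHTS measuring cAMP by HTRF. The cells are exposed to compound for 10 min, then to NKH477 (200 nM) and quinpirole (12 nM) for 30 min at RT, with Ro20-1724 (0.1 mM) present throughout.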

Experiment [19] is described as follows: cAMP Responsive Elements (CRE) small molecule agonists, cell-based qHTS assay (AID 1963590). The essentials:
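FRET-based beta-lactamase readout (LiveBLAzer B/G, 2 h RT) quantified CRE activation in HEK 293T CRE-bla cells after 3 h treatment with DMSO-dissolved compounds.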

Experiment [20] is described as follows: cAMP Responsive Elements (CRE) small molecule antagonists, cell-based qHTS assay (AID 1963591; active means well fitted inhibition curve with a large enough effect in the signal ratio in the repeat runs, not every such curve was filed as active; the % refers to the signal ratio). The essentials:
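qHTS in CRE-bla HEK 293T cells: compound in DMSO, then 0.25 uM NKH477 (final), 3 h at 37 °C/5% CO2; beta-lactamase FRET read-out after 2 h substrate incubation.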

Chain of 5-hydroxytryptamine receptor 2A (Homo sapiens) (P28223 whole entry, looked up): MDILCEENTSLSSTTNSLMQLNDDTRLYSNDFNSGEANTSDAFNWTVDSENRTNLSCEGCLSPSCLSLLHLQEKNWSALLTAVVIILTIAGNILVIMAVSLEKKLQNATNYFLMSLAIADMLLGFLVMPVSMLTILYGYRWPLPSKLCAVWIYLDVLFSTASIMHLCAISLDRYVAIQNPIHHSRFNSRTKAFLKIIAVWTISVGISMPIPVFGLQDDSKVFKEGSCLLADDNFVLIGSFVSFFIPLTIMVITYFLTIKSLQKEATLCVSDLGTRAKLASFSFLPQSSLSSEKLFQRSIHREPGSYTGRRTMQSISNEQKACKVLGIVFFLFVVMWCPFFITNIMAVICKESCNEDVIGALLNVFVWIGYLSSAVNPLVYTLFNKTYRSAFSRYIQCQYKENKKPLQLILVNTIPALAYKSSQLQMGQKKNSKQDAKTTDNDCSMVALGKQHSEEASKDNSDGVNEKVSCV
Chain of Muscarinic acetylcholine receptor M1 (Homo sapiens) (P11229 whole entry, looked up): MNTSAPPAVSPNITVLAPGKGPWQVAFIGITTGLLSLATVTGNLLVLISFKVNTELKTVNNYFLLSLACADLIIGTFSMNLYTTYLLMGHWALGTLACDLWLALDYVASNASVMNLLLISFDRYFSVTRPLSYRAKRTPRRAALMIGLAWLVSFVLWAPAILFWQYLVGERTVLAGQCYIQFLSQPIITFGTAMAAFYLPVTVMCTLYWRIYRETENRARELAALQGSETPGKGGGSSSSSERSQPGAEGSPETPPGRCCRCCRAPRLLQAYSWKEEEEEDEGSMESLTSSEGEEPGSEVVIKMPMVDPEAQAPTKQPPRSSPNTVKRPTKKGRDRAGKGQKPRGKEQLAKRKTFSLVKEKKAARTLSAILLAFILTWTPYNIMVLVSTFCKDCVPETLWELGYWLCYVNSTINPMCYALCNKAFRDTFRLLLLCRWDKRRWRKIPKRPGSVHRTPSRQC
Chain of Gonadotropin-releasing hormone receptor (Homo sapiens) (P30968 whole entry, looked up): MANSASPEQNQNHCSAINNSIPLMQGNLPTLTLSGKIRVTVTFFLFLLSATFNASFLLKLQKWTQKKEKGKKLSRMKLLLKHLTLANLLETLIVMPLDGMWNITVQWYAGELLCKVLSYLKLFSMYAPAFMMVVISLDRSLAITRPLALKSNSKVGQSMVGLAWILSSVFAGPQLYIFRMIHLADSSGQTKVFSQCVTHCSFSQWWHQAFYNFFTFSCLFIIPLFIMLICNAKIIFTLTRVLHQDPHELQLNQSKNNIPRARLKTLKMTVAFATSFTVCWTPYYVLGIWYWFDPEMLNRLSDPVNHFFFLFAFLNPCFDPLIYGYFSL
Chain of KiSS-1 receptor (Homo sapiens) (Q969F8 whole entry, looked up): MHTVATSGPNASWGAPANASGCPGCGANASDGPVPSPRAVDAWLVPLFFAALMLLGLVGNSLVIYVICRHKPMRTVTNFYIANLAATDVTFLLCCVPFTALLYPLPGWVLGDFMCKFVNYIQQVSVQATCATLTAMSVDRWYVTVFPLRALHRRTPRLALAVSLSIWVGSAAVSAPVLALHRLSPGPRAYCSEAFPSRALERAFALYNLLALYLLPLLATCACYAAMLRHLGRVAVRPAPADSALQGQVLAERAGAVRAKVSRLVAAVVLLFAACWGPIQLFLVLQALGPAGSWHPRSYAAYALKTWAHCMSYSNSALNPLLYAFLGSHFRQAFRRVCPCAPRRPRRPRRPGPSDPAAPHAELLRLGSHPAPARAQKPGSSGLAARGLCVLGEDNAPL
Chain of D(2) dopamine receptor (Homo sapiens) (P14416 whole entry, looked up): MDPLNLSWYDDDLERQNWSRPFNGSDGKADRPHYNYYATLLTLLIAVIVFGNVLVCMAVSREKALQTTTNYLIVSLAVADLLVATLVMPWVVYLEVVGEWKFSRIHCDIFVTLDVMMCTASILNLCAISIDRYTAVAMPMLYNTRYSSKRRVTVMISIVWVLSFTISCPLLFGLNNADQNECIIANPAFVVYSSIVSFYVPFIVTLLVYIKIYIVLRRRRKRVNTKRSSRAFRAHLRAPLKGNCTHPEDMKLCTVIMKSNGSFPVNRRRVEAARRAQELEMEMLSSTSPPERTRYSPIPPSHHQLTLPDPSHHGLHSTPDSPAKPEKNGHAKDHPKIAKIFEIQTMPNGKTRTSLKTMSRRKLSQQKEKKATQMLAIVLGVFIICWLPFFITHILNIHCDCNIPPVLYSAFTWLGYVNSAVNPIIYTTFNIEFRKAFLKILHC
Chain of Beta-2 adrenergic receptor (Homo sapiens) (P07550 whole entry, looked up): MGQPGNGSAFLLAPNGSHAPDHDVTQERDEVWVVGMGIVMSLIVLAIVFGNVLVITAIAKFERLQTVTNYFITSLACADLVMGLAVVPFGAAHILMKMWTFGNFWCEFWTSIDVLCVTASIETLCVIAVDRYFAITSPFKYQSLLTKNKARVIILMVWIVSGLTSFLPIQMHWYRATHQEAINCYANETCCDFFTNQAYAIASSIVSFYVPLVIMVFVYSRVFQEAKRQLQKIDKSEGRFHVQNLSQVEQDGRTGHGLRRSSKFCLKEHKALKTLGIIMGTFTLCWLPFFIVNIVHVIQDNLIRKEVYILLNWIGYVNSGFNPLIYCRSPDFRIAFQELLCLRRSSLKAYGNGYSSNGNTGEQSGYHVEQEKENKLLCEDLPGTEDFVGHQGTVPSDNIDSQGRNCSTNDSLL

Regarding `CCCCN(CCCC)C(=O)N(CCCC)CCCC`, the Potency result in experiment [1], in [3], in experiment [6], in [7], in experiment [8] and in experiment [9] was “inactive” each time. The Potency entry in experiment [10], in experiment [11], in [12], in experiment [13], in experiment [14] and in [15] was “inactive” each time. Also, the Potency result in experiment [16], in experiment [17] and in [18] was “inactive” in each case. Moreover, the Potency in experiment [2] is 61.1 µM (active). The outcome in experiment [4] and in experiment [5] was inactive.

Turning to `Cc1ncc(CO)c(C=O)c1O`, the Potency entry in experiment [1], in [2], in experiment [3], in [6], in experiment [7] and in experiment [8] was “inactive” in each case. The Potency entry in [9], in experiment [10], in [11], in experiment [12], in [13] and in experiment [14] was “inactive” in each case. Also, the Potency result in [15], in experiment [19], in experiment [16] and in [18] was “inactive” throughout. Moreover, the outcome in experiment [4] and in [5] was inactive.

As for `OC1CCCc2ccccc21` (stereo not drawn), the Potency entry in [1], in experiment [2], in experiment [3], in [6], in [7] and in experiment [8] was “inactive” each time. For the same compound, the Potency entry in experiment [9], in [10], in experiment [11], in experiment [12], in [13] and in [14] was “inactive” each time. In addition, the Potency entry in [15], in [19], in [16], in experiment [17] and in experiment [18] was “inactive” throughout. Also, the outcome in experiment [4] and in experiment [5] was inactive.

`CCCCC(=O)O[C@]1(C(=O)CO)CC[C@H]2[C@@H]3CCC4=CC(=O)CC[C@]4(C)[C@H]3[C@@H](O)C[C@@]21C`: the Potency entry in experiment [1], in [2], in experiment [3], in experiment [6], in experiment [7] and in experiment [8] was “inactive” in each case. The Potency result in experiment [9], in experiment [10], in experiment [11], in experiment [12], in experiment [13] and in experiment [14] was “inactive” throughout. Further, the Potency result in experiment [15], in [16], in experiment [17] and in [18] was “inactive” each time. Also, the result in [4] and in [5] was inactive.

With `CC(=O)N/N=C/c1ccc([N+](=O)[O-])o1`, the Potency entry in [1], in experiment [3], in [6], in experiment [7], in experiment [8] and in experiment [9] was “inactive” throughout. The Potency result in [10], in [11], in experiment [12], in [13], in [15] and in [19] was “inactive” in each case. Further, the Potency entry in experiment [17] and in experiment [18] was “inactive” in each case. The Potency in experiment [2] is 33.5 µM (active); in experiment [14] it was 0.0326 µM (active). Further, the outcome in experiment [4] and in [5] was inactive.

On to `COC[C@H](c1ccc(C(F)(F)F)cc1)N1CCN(C2(C)CCN(C(=O)c3c(C)ncnc3C)CC2)C[C@H]1C`, for which the Potency entry in experiment [1], in experiment [2], in experiment [3], in experiment [6], in experiment [7] and in experiment [8] was “inactive” in each case. Besides, the Potency result in [9], in experiment [10], in experiment [11], in [12], in [13] and in experiment [15] was “inactive” throughout. Also, the Potency entry in experiment [16], in experiment [17] and in [18] was “inactive” each time. Also, the result in experiment [4] and in experiment [5] was inactive. In addition, the Potency in [14] was 5.16 µM (active).

As for `CC(C)COC(=O)COc1cc(Cl)c(Cl)cc1Cl`, the Potency result in experiment [1], in experiment [2], in experiment [3], in experiment [6], in [7] and in [8] was “inactive” each time. Further, the Potency entry in experiment [9], in experiment [10], in experiment [11], in experiment [12], in experiment [13] and in experiment [14] was “inactive” in each case. The Potency result in experiment [15], in [20], in experiment [16], in [17] and in experiment [18] was “inactive” throughout. The outcome in experiment [4] and in experiment [5] was inactive.

(Values after PubChem BioAssay (Tox21).)
